About 1,200 (3.2%) of roughly 38,000 compounds showed an effect of 50% or more. The median lay at about -58%. The entries come from a sample that favours strong results as a whole.
tested on: Plasmodium falciparum; assay: Calibr Malaria Delayed Death Assay SOP; format: functional, organism-based; design: scale not given: in the data most compounds retested in dose-response had high values; conditions: concentration 4.99e-06 (unit not given; other assays of the set use mol/L)

SMILES | Percent Effect
CC(C)NC(=O)c1nn(C)c(NC(=O)Cc2ccccc2)c1F | -24.59%
CCN(CC)C[C@H]1CN2CC[C@H]1C[C@@H]2CNC(=O)c1ccco1 | -99.74%
Cc1cc(C)n(-c2cccc(C(=O)Nc3n[nH]c(C4CCCO4)n3)c2)n1 (stereo not given) | -55.68%
COc1ccc(CN2C[C@@H](CN(C)C)[C@@H](CO)C2)c(Cl)c1OC | -21.55%
Cc1cnc(C(=O)N2CC[C@@H]3CN(c4ncccn4)CCO[C@@H]3C2)cn1 | -80.08%
CCCC(=O)N1CCc2c(CNS(C)(=O)=O)cncc2C1.Cl | -54.25%
Cn1ccnc1CN1CCCC2(CCN(CC3CCCO3)CC2)C1.O=C(O)C(F)(F)F.O=C(O)C(F)(F)F (stereo not given) | 15.47%
Cc1nc(C)n(C2CCCN(C(=O)CCCNc3ncccn3)C2)n1 (stereo not given) | -99.16%
Cn1ncc2c1CCCC2NCc1ccc(OCc2cccnc2)cc1 (stereo not given) | 4.43%
CN(C)CCNCC1CCOC(C)(C)C1 (stereo not given) | -38.44%
COCCN1CCC2(CC1)CC(N1CCOCC1)c1cc(C)ccc12.O=C(O)C(F)(F)F.O=C(O)C(F)(F)F (stereo not given) | -78.91%
Cc1cc(C)cc(NC(=O)c2cnc(N3CCN(C)CC3)nc2C)c1 | -105.5%
COc1ccccc1CN(Cc1cccc(C)c1)C(=O)[C@@H](N)CC(=O)O | -17.66%
CCCNS(=O)(=O)c1ccc2[nH]c(=O)cc(C)c2c1 | -19.76%
CCN1CCc2nc(N3CCOCC3)nc(NC(C)C)c2C1 | 12.6%
CC(C)NC(=O)N1CCN(C(=O)NC(C)C)CC2(CNC(=O)C2)C1 | -54.94%
CC(C)CN1C(=O)C2(CCN(Cc3ccoc3)C2)c2ccccc21.O=C(O)C(F)(F)F (stereo not given) | -29.95%
CN1CCN(C[C@H]2CC[C@@H](Cc3ccc4c(c3)OCO4)O2)CC1 | -29.46%
Cc1ccc(CCN[C@@H]2c3ccccc3C3(CCNCC3)[C@H]2O)s1 | 87.27%
O=C(O)C(F)(F)F.O=C(O)C(F)(F)F.O=C1CO[C@@H]2CN(Cc3cccs3)C[C@H]2N1Cc1cccnc1 | -34.75%
O=C(NCC1CC1)[C@@H]1CC[C@@H]2[C@@H](CCN2Cc2ccc(F)c(F)c2)O1.O=C(O)C(F)(F)F | -53.52%
c1csc(COC[C@H]2CCC[C@]23CN(Cc2ccoc2)CCO3)n1 | 34.38%
Cc1ccc(CN2C[C@@H]3CCCO[C@@H]3[C@H](N(C)Cc3ccco3)C2)s1.O=C(O)C(F)(F)F.O=C(O)C(F)(F)F | 73.4%
CCc1cc(N2CCC(NCCc3nc(C)c(C)s3)CC2)nc(C)n1 | 38.37%
Cl.OC(CNCc1ccccc1C(F)(F)F)c1ccccc1 (stereo not given) | 81.89%

SMILES | Percent Effect
c1ccc(CCN2CCN(c3ccc4nncn4n3)CC2)nc1 | -102.7%
Cc1sc2nc(C(F)(F)F)nc(N3CCC(NS(C)(=O)=O)CC3)c2c1C | 27.92%
O=C(O)C(F)(F)F.O=C(O)[C@]12CCCN(Cc3ccsc3)C[C@H]1CN(c1ncccn1)C2 | -238.9%
COCCNC(=O)Cn1cc2c(n1)c(C)nn2C | -119.4%
Cc1nnc(NCC2(c3ccccc3)CCC2)c(C#N)c1C | -38.66%
O=C(COc1ccc(Cl)cc1)N1CCOCC1c1ncon1 (stereo not given) | -73.82%
Cc1ccoc1C(=O)N1C[C@@H](OCC2CCOCC2)[C@H]2OCCC[C@H]21 | 0.5559%
COc1cc(C2CC(=O)Nc3c2nc2n3CCCC2)cc(OC)c1O (stereo not given) | -209%
Cc1noc(C(C)NC(=O)[C@@H](C)NC(=O)OC(C)(C)C)n1 (stereo not given in full) | -163.7%
Cc1ncnc2c1CCN(CC(=O)N(C)C)CC2.O=C(O)C(F)(F)F | -30.27%
Cc1cc(N2CCCC2)nc(N(C)CCO)c1C#N | -125.9%
Cc1noc(C)c1C(=O)N1CCSc2ccc(Cl)cc21 | -64.97%
NCc1ccc(Oc2cccc(Cl)c2Cl)cc1 | 19%
Fc1ccccc1C1NCCc2cc3c(cc21)OCCO3 (stereo not given) | -25.34%
O[C@@]1(CN2CCN(Cc3ccncc3)CC2)CCCN2CCCC[C@@H]21 | -71.07%
O=C(NC1CC2(CCN(CCO)CC2)c2ccccc21)c1ccncc1.O=C(O)C(F)(F)F.O=C(O)C(F)(F)F (stereo not given) | -81.16%
C=C(C)CN1CCN(CCC(=O)Nc2ccccc2C(N)=O)CC1 | 11.76%
Cc1ccc(CNC(=O)CNCC2CCN(CCO)CC2)s1 | -48.54%
CC(NCCCN1CCCC1=O)c1cc(Br)ccc1F (stereo not given) | 40.27%
Fc1cnc(N2CCCC3(CCN(Cc4ccoc4)C3)C2)nc1.O=C(O)C(F)(F)F.O=C(O)C(F)(F)F (stereo not given) | 72.25%
COc1ccc(OC)c(NC(=O)c2cc3c([nH]c2=O)CCCC3=O)c1 | -53.3%
CN(Cc1nccn1CC(F)(F)F)C(=O)c1ccc(F)cc1F | -38.32%
CCc1noc(C(C)N(C)CC(=O)Nc2cccc(C)c2C)n1 (stereo not given) | -134.7%
c1ccc(CN2CCC3(COCc4cnc(NCC5CC5)nc43)C2)cc1 (stereo not given) | 50.22%
O=C(O)C(F)(F)F.O=C(O)C(F)(F)F.c1cncc(C2COC3(CCN(Cc4ccsc4)CC3)C2)c1 (stereo not given) | 12.38%

SMILES | Percent Effect
CN1CCCN(c2nc(C3CCCC3)nc3c2cnn3C)CC1 | -58.12%
CC(c1nc(C(C)(C)C)no1)S(=O)(=O)CC(=O)N(C)C (stereo not given) | -171.7%
COc1ccccc1N1CCC(CNS(=O)(=O)c2cccs2)C1 (stereo not given) | 4.169%
O=C(Cc1cccc(F)c1)NC1CCCc2cn[nH]c21 (stereo not given) | -5.228%
O=C1c2ccccc2C(=O)N1CC(O)Cn1nc(-c2cccs2)oc1=O (stereo not given) | 1.705%
N#Cc1ccc(CN2CCNC(=O)C2c2cccs2)cc1 (stereo not given) | -98.76%
CCOC1CC2(CCN(CCO)CC2)c2ccc(C)cc21 (stereo not given) | 16.18%
Cl.NC(CC1CCCCC1)c1ccccc1 (stereo not given) | 55.85%
O=C(NCCC(O)c1ccccc1)c1ccco1 (stereo not given) | -97.01%
O=C(c1cc(F)cc(Cl)c1)N1C[C@@H]2CC[C@H](C1)N(Cc1ccccc1)C2 | -134.7%
CNC(=O)c1cn(C)c(-c2nc3cc(NC(C)=O)ccc3n2C)c1OC | -25.75%
CN1CCCN(C(=O)NCCNc2cnccn2)CC1 | -4.347%
COCC(O)CN(C)c1ccnc2cc(Br)ccc12 (stereo not given) | 94.48%
COc1ccc(CCN2CCCC(CN(C)Cc3ccc(C)o3)C2)cc1 (stereo not given) | -48.89%
COc1ccc2c(c1)C1(CCNCC1)CC2NC1CC1.Cl.Cl (stereo not given) | -4.171%
Cc1nc(C2CCNCC2)cc(N(C)CCc2cn[nH]c2)n1 | -114.3%
CNc1cc(C)nc(-c2cc(NCCO)nc3[nH]ccc23)n1 | -113.9%
Nc1cc(N2CCCC(COc3ccc(F)cc3)C2)ncn1 (stereo not given) | -4.598%
CN1CCC2(CC1)CCN(C(=O)c1onc3ccccc13)C2 | -111.7%
OCc1cn([C@@H]2c3ccccc3C3(CCNCC3)[C@H]2O)nn1 | -123.5%
Cc1nc(C)c(CNCC2CCCn3ccnc32)s1 (stereo not given) | -88.04%
O=C(O)C(F)(F)F.O=C(O)C(F)(F)F.O=C(c1cccnc1)N1CCN2C[C@H](OCc3ccccc3)C[C@H]2C1 | -25.13%
O=C(O)C(F)(F)F.O=C(O)C(F)(F)F.O=C(O)C(F)(F)F.c1coc(CN2CCC3(CC2)COCCN(CCN2CCCC2)C3)c1 | -114.4%
CCOC(=O)[C@H]1[C@@H](O)C(=O)N(C)C12CCN(C(=O)C(CC)CC)CC2 | -15.32%
COCC(=O)NC1CC2(CCN(CCO)CC2)c2ccccc21.O=C(O)C(F)(F)F (stereo not given) | -47.31%

SMILES | Percent Effect
Fc1cccnc1N1CCC(NCc2cccc3cn[nH]c23)C1 (stereo not given) | -62.75%
OCC1CCCN(Cc2c(C3CCCC3)[nH]c3ncccc23)C1 (stereo not given) | 11.34%
CC1CCN(C(=O)c2ccc(N(C)Cc3cnn(C)c3)nc2)CC1 | -165.6%
CC(C)(C)c1n[nH]c(C2CN(C(=O)Cn3ccccc3=O)CCO2)n1 (stereo not given) | -54.87%
Cc1ccccc1-c1noc(CN2CCn3c(nnc3C3CC3)C2)n1 | 50.31%
Cc1noc(C)c1-c1n[nH]c2c1CN(S(=O)(=O)c1cccs1)CC2 | -28.6%
Cc1nnc(C(NS(=O)(=O)c2cc(F)c(C)cc2F)C(C)C)[nH]1 (stereo not given) | -26.37%
Cc1ccc(S(=O)(=O)Cc2nnc(C)n2C)cc1 | -134.3%
Cc1cc(C(=O)N2CC(O)CO2)c2cccc(C)c2n1 (stereo not given) | -103.4%
CS(=O)(=O)NC[C@H]1Cn2c(-c3ccc(Cl)cc3)cnc2CO1 | 56.68%
O=C(NCC(O)CO)Nc1cc(Br)ccc1F (stereo not given) | -140%
Cc1nc2n(n1)CC(NCc1ccc(Cl)c3cccnc13)CC2 (stereo not given) | 12.21%
COc1ccc(F)c(CN2CCCC(O)(CNCc3ncc[nH]3)C2=O)c1 (stereo not given) | -101.4%
Cc1cccc(NC(=O)c2ccc(OCc3nnnn3C)cc2)n1 | -114.2%
Cc1cc2cc(CNC3CCN(CC(=O)N(C)C)CC3)oc2cc1C | -160%
O=C(c1ccnnc1)N1CCc2onc(Cn3cccn3)c2C1 | -67.89%
Cn1cc(CN2CCCC(CCc3ccc(F)cc3)C2)cn1 (stereo not given) | 73.58%
Cc1nc2ccccc2nc1CN1CCOC(Cn2cccn2)C1 (stereo not given) | -57.9%
Cc1c(-c2ccccc2)nc2c(c(C)c(C)n2CCN(C)C)c1N | 79.27%
O=C(NCCc1ccccc1)NCCN1CCC(c2cccs2)CC1 | 76.7%
CCN1CCN(CC(O)c2cc(Cl)ccc2Cl)CC1 (stereo not given) | 76.72%
CC(C)N(C)Cc1cnc2n1CCN(Cc1cccc(C#N)c1)C2 | 10.5%
Cc1ccc(NCCCc2c(C)noc2C)nn1 | -93.73%
Cc1nn(C)c(C)c1-c1ccnc(N(C)Cc2noc(C(C)C)n2)n1 | -30.97%
CC(NCC1(N(C)C)CCOCC1)c1ccc(S(C)(=O)=O)cc1 (stereo not given) | -124.5%

Reference: ChEMBL document CHEMBL3988442, “University of Dundee, Small-Polar-MMV Screening Library” (2021)
